By IC50 is commonly meant the concentration at which inhibition is half-maximal.

Calls of active or inactive are those of the source. Cut-off read from the data, not from the text of the source: active = IC50 below about 9 µM; inactive = the rest.

This test concerns Ba/F3 Cytotoxicity. The test can be described thus: JAK2V617F kinase, IRF1 reporter and Ba/F3 cytotoxicity panel, late-stage follow-up, HEL and Ba/F3 cells (AID 2165).
Turning to `N#CC(C#N)=Cc1cc(O)c(O)c(I)c1`, the IC50 was 8990 nM (active). As for `CC(C)[C@@H](CO)Nc1nc(Nc2cccc(Cl)c2)c2ncn(C(C)C)c2n1`, the IC50 is 950 nM (active).

As for `N#CC(C#N)=Cc1ccc(O)c(O)c1`, the IC50 was 2560 nM (active).

The values are drawn from PubChem BioAssay AID2165 (The Scripps Research Institute Molecular Screening Center, 2009).
